Assay results reported in PubChem BioAssay (NCI).
Compounds without any hit were thinned out: in the full panel of roughly 83,000, 20% have a hit.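 Activity criterion: percent growth below 10, measured after cells in 96-well plates were exposed to a single compound concentration for 48 hours.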 Calls of active or inactive are those of the source.

Legend:
Assay in all cases: NCI-60 one-dose screen, 48 h (100 = growth as untreated, 0 = no growth, -100 = all killed)
Conditions in all cases: 10 µM unless noted
SK-MEL-2 melanoma = tested on: SK-MEL-2 melanoma
EKVX NSCLC = tested on: EKVX NSCLC
SN12C renal = tested on: SN12C renal
UO-31 renal = tested on: UO-31 renal
TK-10 renal = tested on: TK-10 renal
ACHN renal = tested on: ACHN renal
CAKI-1 renal = tested on: CAKI-1 renal
CCRF-CEM leukemia = tested on: CCRF-CEM leukemia
MOLT-4 leukemia = tested on: MOLT-4 leukemia
RPMI-8226 leukemia = tested on: RPMI-8226 leukemia
OVCAR-8 ovarian = tested on: OVCAR-8 ovarian
OVCAR-5 ovarian = tested on: OVCAR-5 ovarian
OVCAR-4 ovarian = tested on: OVCAR-4 ovarian
SK-OV-3 ovarian = tested on: SK-OV-3 ovarian
IGROV1 ovarian = tested on: IGROV1 ovarian
OVCAR-3 ovarian = tested on: OVCAR-3 ovarian
HS 578T breast = tested on: HS 578T breast
NCI/ADR-RES ovarian = tested on: NCI/ADR-RES ovarian
A498 renal = tested on: A498 renal
SR leukemia = tested on: SR leukemia

Measured: growth

CC(C)(C)OC(=O)Nc1ccc2c(c1)C(NC(=O)Nc1cccc(C#N)c1)CC(C)(C)O2 (stereo unspecified)
inactive: SK-MEL-2 melanoma 36.3% | EKVX NSCLC 32.2% | SN12C renal 62.9% | UO-31 renal 40.8% | TK-10 renal 39.3% | ACHN renal 50.9% | CAKI-1 renal 39.2% | CCRF-CEM leukemia 41.7% | MOLT-4 leukemia 17.1% | RPMI-8226 leukemia 22.3% | OVCAR-8 ovarian 45.6% | OVCAR-5 ovarian 87.6% | OVCAR-4 ovarian 38.6% | SK-OV-3 ovarian 58% | IGROV1 ovarian 46% | OVCAR-3 ovarian 48% | HS 578T breast 85.5% | NCI/ADR-RES ovarian 48%

O=c1[nH]ccc2nc(N3CCC(O)CC3)nc(Nc3ccc(N4CCOCC4)cc3)c12
inactive: SK-MEL-2 melanoma 69.3% | EKVX NSCLC 89% | SN12C renal 37.8% | UO-31 renal 38.2% | TK-10 renal 82.1% | ACHN renal 55.5% | CAKI-1 renal 26.3% | A498 renal 57.9% | RPMI-8226 leukemia 80.9% | OVCAR-8 ovarian 85.5% | OVCAR-5 ovarian 42.6% | OVCAR-4 ovarian 112% | SK-OV-3 ovarian 14.9% | IGROV1 ovarian 47.3% | OVCAR-3 ovarian 101% | HS 578T breast 45.7% | NCI/ADR-RES ovarian 95.2%

O=C(CCCCCCN1CC(=O)N2[C@@H](c3ccccc3Cl)c3[nH]c4ccccc4c3C[C@H]2C1=O)NO
inactive: SK-MEL-2 melanoma 70.1% | EKVX NSCLC 82.2% | SN12C renal 70.1% | UO-31 renal 55.6% | TK-10 renal 68.9% | ACHN renal 81.7% | CAKI-1 renal 71.4% | SR leukemia 15.9% | RPMI-8226 leukemia 14.8% | OVCAR-8 ovarian 49.6% | OVCAR-5 ovarian 61% | OVCAR-4 ovarian 68.3% | SK-OV-3 ovarian 84.8% | IGROV1 ovarian 66.5% | OVCAR-3 ovarian 56.9% | HS 578T breast 59.2% | NCI/ADR-RES ovarian 89.8%

CC1OC(O[C@H]2/C=C/C=C/C=C/C=C/C=C/C=C/C=C/[C@H](C)[C@@H](O)[C@@H](C)[C@H](C)OC(=O)CC(O)CC(O)CCC(O)C(O)CC(O)C[C@]3(O)C[C@H](O)C(C(=O)O)C(C2)O3)C(O)[C@H](N)C1O (stereo partly specified)
active: EKVX NSCLC -14.3% | SN12C renal -84.1% | UO-31 renal -94.3% | TK-10 renal -40.7% | ACHN renal -80.3% | A498 renal 9.81% | OVCAR-5 ovarian -21% | OVCAR-3 ovarian -42.3% | HS 578T breast -18.7% | NCI/ADR-RES ovarian -29.9%
inactive: SK-MEL-2 melanoma 57.6% | CAKI-1 renal 36.1% | OVCAR-8 ovarian 23.8% | SK-OV-3 ovarian 38% | IGROV1 ovarian 16.6%

C=CCNc1nc(NN2C(=O)c3cccc4cccc(c34)C2=O)nc(-n2cnc3ccccc32)n1
inactive: SK-MEL-2 melanoma 98.9% | EKVX NSCLC 62.8% | SN12C renal 60.4% | UO-31 renal 14.3% | TK-10 renal 102% | ACHN renal 64.8% | CAKI-1 renal 51.5% | CCRF-CEM leukemia 83.8% | MOLT-4 leukemia 56% | RPMI-8226 leukemia 65.7% | OVCAR-8 ovarian 81.5% | OVCAR-5 ovarian 77.2% | OVCAR-4 ovarian 52.5% | SK-OV-3 ovarian 40.9% | IGROV1 ovarian 46.7% | OVCAR-3 ovarian 84.5% | HS 578T breast 35.9% | NCI/ADR-RES ovarian 72%

COc1ccc2c(c1)C(=O)/C(=C/c1ccc(OCC(=O)Nc3nccs3)cc1)O2
active: UO-31 renal -80.8% | CAKI-1 renal -78.4% | CCRF-CEM leukemia -73.8% | MOLT-4 leukemia -72.9% | RPMI-8226 leukemia -53.8% | OVCAR-5 ovarian -31.5% | OVCAR-3 ovarian -24.4%
inactive: SK-MEL-2 melanoma 112% | EKVX NSCLC 32.7% | SN12C renal 48.2% | TK-10 renal 93.9% | ACHN renal 49% | OVCAR-8 ovarian 19.1% | OVCAR-4 ovarian 48.3% | SK-OV-3 ovarian 37.9% | HS 578T breast 56.2% | NCI/ADR-RES ovarian 56.9%

COc1ccc2cc(-c3cc(OC)c(OC)c(OC)c3)c(=O)oc2c1
inactive: SK-MEL-2 melanoma 62.3% | EKVX NSCLC 54.1% | SN12C renal 92.7% | UO-31 renal 87.7% | TK-10 renal 85.8% | ACHN renal 90.1% | CAKI-1 renal 79.3% | CCRF-CEM leukemia 74.6% | SR leukemia 26.8% | RPMI-8226 leukemia 83.6% | OVCAR-8 ovarian 82.8% | OVCAR-5 ovarian 94.2% | OVCAR-4 ovarian 79.9% | SK-OV-3 ovarian 72% | IGROV1 ovarian 82.3% | OVCAR-3 ovarian 81.8% | HS 578T breast 75.5% | NCI/ADR-RES ovarian 49%

N#Cc1c(-c2ccccc2)cc(-c2ccc(Nc3nc(Nc4ccc(F)cc4)nc(Nc4ccc(F)cc4)n3)cc2)nc1N
active: SR leukemia 0.591%
inactive: SK-MEL-2 melanoma 79.7% | EKVX NSCLC 88.9% | SN12C renal 90.3% | UO-31 renal 90.4% | TK-10 renal 94% | ACHN renal 107% | CAKI-1 renal 99.8% | MOLT-4 leukemia 17.3% | RPMI-8226 leukemia 14.9% | OVCAR-8 ovarian 97.2% | OVCAR-5 ovarian 70.9% | OVCAR-4 ovarian 108% | SK-OV-3 ovarian 100% | IGROV1 ovarian 95.5% | OVCAR-3 ovarian 89.5% | HS 578T breast 87.8% | NCI/ADR-RES ovarian 76.1%

O=c1c2c3c(sc2n2c(-c4cc(-c5ccccc5)nn4-c4ccccc4)nnc2n1Cc1ccccc1)CCCC3
inactive: SK-MEL-2 melanoma 102% | EKVX NSCLC 101% | SN12C renal 98% | UO-31 renal 36.7% | TK-10 renal 126% | ACHN renal 106% | CAKI-1 renal 20.9% | MOLT-4 leukemia 19.1% | SR leukemia 13.2% | RPMI-8226 leukemia 14.2% | OVCAR-8 ovarian 49.5% | OVCAR-5 ovarian 113% | OVCAR-4 ovarian 83.2% | SK-OV-3 ovarian 133% | OVCAR-3 ovarian 101% | HS 578T breast 356% | NCI/ADR-RES ovarian 80.4%

COc1ccc(NC(=O)c2nc(-c3cc(OC)c(OC)c(OC)c3)n(-c3cccc4ccccc34)n2)cc1OC
inactive: SK-MEL-2 melanoma 43.7% | EKVX NSCLC 44.6% | SN12C renal 52.9% | TK-10 renal 44.8% | ACHN renal 30.6% | CAKI-1 renal 20.1% | SR leukemia 33.1% | RPMI-8226 leukemia 11.6% | OVCAR-8 ovarian 52.5% | OVCAR-5 ovarian 56.1% | OVCAR-4 ovarian 45.5% | SK-OV-3 ovarian 38.3% | IGROV1 ovarian 22.9% | OVCAR-3 ovarian 27.7% | HS 578T breast 23.4% | NCI/ADR-RES ovarian 35.2%
active: UO-31 renal 6.34%

O=C1c2cccc(NCCN=Cc3cc([N+](=O)[O-])ccc3O)c2C(=O)c2c(NCCN=Cc3cc([N+](=O)[O-])ccc3O)cccc21
inactive: SK-MEL-2 melanoma 96% | EKVX NSCLC 87.5% | SN12C renal 40.5% | UO-31 renal 76.5% | TK-10 renal 114% | ACHN renal 70.7% | CAKI-1 renal 56.7% | OVCAR-8 ovarian 78.5% | OVCAR-5 ovarian 86.3% | OVCAR-4 ovarian 69.3% | IGROV1 ovarian 73.5% | OVCAR-3 ovarian 85.1% | HS 578T breast 53.9% | NCI/ADR-RES ovarian 99.9%
active: MOLT-4 leukemia 4.21% | RPMI-8226 leukemia 7.36%

CC(C)C(NC(=O)C1(NC(=O)OCc2ccccc2)CCCC1)C(=O)O (stereo unspecified)
inactive: SK-MEL-2 melanoma 107% | EKVX NSCLC 110% | SN12C renal 102% | UO-31 renal 81% | TK-10 renal 108% | ACHN renal 96.8% | CAKI-1 renal 102% | CCRF-CEM leukemia 104% | MOLT-4 leukemia 96% | RPMI-8226 leukemia 111% | OVCAR-8 ovarian 110% | OVCAR-5 ovarian 94.8% | OVCAR-4 ovarian 124% | SK-OV-3 ovarian 96.2% | IGROV1 ovarian 107% | OVCAR-3 ovarian 120% | NCI/ADR-RES ovarian 104%

Cc1ccc(NS(=O)(=O)c2ccc3c(c2)C2OCCC2C(c2ccc(C(=O)C(C)C)cc2)N3)cc1C (stereo unspecified)
inactive: SK-MEL-2 melanoma 72.9% | EKVX NSCLC 24.7% | SN12C renal 52.3% | UO-31 renal 25.7% | TK-10 renal 63.5% | ACHN renal 32.3% | CAKI-1 renal 45.5% | CCRF-CEM leukemia 60.3% | MOLT-4 leukemia 31.1% | OVCAR-5 ovarian 60.6% | OVCAR-4 ovarian 34.6% | SK-OV-3 ovarian 59.3% | IGROV1 ovarian 56.9% | OVCAR-3 ovarian 59.6% | HS 578T breast 81.7% | NCI/ADR-RES ovarian 41.9%

CCCCNC(=O)Oc1ccc2c(=O)c3sc4c(=O)c5ccccc5c(=O)c4c3c(=O)c2c1
active: SK-MEL-2 melanoma -54.7% | EKVX NSCLC -77.7% | SN12C renal -86.3% | UO-31 renal -56.7% | TK-10 renal -95.2% | ACHN renal -88.9% | CAKI-1 renal -75.4% | CCRF-CEM leukemia -29.4% | MOLT-4 leukemia -44.4% | RPMI-8226 leukemia -41.9% | OVCAR-8 ovarian -20.4% | OVCAR-5 ovarian -73.6% | OVCAR-4 ovarian -95.4% | SK-OV-3 ovarian -93.9% | IGROV1 ovarian -25.6% | OVCAR-3 ovarian -69.5% | HS 578T breast 2.8% | NCI/ADR-RES ovarian -19.3%

NC(=S)Nc1cccc(O)c1
inactive: SK-MEL-2 melanoma 99.1% | EKVX NSCLC 93% | SN12C renal 95.9% | UO-31 renal 80% | TK-10 renal 91.8% | ACHN renal 90.3% | CAKI-1 renal 90% | SR leukemia 82.4% | RPMI-8226 leukemia 88.5% | OVCAR-8 ovarian 94.2% | OVCAR-5 ovarian 96.3% | OVCAR-4 ovarian 107% | SK-OV-3 ovarian 101% | IGROV1 ovarian 98% | OVCAR-3 ovarian 110% | HS 578T breast 102% | NCI/ADR-RES ovarian 94.2%

COc1cc(-c2n/c(=C\c3c(O)[nH]c4ccc(Cl)cc34)cc3c2=Nc2ccccc2-3)cc(OC)c1OC
inactive: SK-MEL-2 melanoma 36% | EKVX NSCLC 38.6% | CAKI-1 renal 13.2% | MOLT-4 leukemia 10.2% | RPMI-8226 leukemia 15.5% | OVCAR-5 ovarian 88.6% | HS 578T breast 20.9% | NCI/ADR-RES ovarian 15.1%
active: SN12C renal -27.5% | UO-31 renal -54.3% | TK-10 renal -7.12% | ACHN renal -44.8% | SR leukemia 0.372% | OVCAR-4 ovarian -41.8% | SK-OV-3 ovarian -14.2% | IGROV1 ovarian -18.3% | OVCAR-3 ovarian -57.4%

COc1cccc(-c2nc3sccn3c2-c2ccnc(NCCNS(=O)(=O)c3cccc(Cl)c3)c2)c1
active: RPMI-8226 leukemia -4.85%
inactive: SK-MEL-2 melanoma 51.8% | EKVX NSCLC 45.8% | SN12C renal 36.3% | UO-31 renal 12.9% | TK-10 renal 59.7% | ACHN renal 30.5% | CAKI-1 renal 25.9% | CCRF-CEM leukemia 24% | MOLT-4 leukemia 30.4% | OVCAR-8 ovarian 21.4% | OVCAR-5 ovarian 89.6% | OVCAR-4 ovarian 34% | SK-OV-3 ovarian 65.6% | IGROV1 ovarian 41.8% | OVCAR-3 ovarian 48.2% | HS 578T breast 38.6% | NCI/ADR-RES ovarian 22.7%
